# Data published in the supplement of paper PMC8728848.
# About 410 targets per protein were measured; listed, in parts, are those with the strongest signals and a random draw of the rest.
# B1: PX9937I-bfa-538-26-538 (Bacteroides fragilis) (protein)
# chain: DKLDLSPIDYYGSGSYWKTEAQATAYIDGIHKHLRDAAWQHTITFGELRGGRFITGASSDGMGVSNGDIILQNFDETHTGVSKFGDLFGRITNLNLFIARVTDATYLSDEMKNFYLGEVYGLRAFYYFDLYRIYGGVPLRLTADVVEGVIDPNKLYMARSTPKEVMTQIKSDLNKSMEYFGNMNDFDPYKRGKKVYWSKAATECLMGEVYLWTSKVTTGDDVANPADLTIAKTHLESVLNNYNLKMLDDFSQVFNAKNKANDEIIFAIRFLEGEATNSNGTFTYNVGTGSTKNRYQANGEVFGDALDIQNTGNQTYEYNKAVYQNFDDADTRKEATFIASYNKDGKTGELSLYGTHVRKNIGYVNAQGARVYCGDYIFYRLPWVYLTLAEIANMEGDNAAVAKYINLVRKRAYGNAWDETLYAYPETADFTTNELAILHEKDKEFIQEGQRWWDLRRMTLTKGGTPLVFCKEGSLLGDAPILNKSTEAHKLLWPIEKTMLNKDPALEQTPGYK
# What was measured:
# Assay in all cases: glycan array binding signal (z-score within array); higher = stronger binding
# Settings in all cases: glycan notation: IUPAC condensed, linker removed
# [1] = target: Gal(b1-4)GlcNAc(b1-3)Gal(b1-4)GlcNAc(b1-3)Gal(b1-4)GlcNAc(b1-3)Gal(b1-4)GlcNAc(b1-2)Man(a1-3)[Gal(b1-4)GlcNAc(b1-3)Gal(b1-4)GlcNAc(b1-3)Gal(b1-4)GlcNAc(b1-3)Gal(b1-4)GlcNAc(b1-2)Man(a1-6)]Man(b1-4)GlcNAc(b1-4)GlcNAc
# Summary of the method: (§1)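 The Consortium for Functional Glycomics database supplied 3228 glycan arrays, of which those lacking an available protein sequence were dropped. The binding signal, a within-array Z-score, was averaged across arrays of the same protein sequence and across linkers. Negative scores can be read as non-binding.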
# [2] = target: Gal(b1-4)GlcNAc(b1-3)Gal(b1-4)GlcNAc(b1-3)Gal(b1-4)GlcNAc(b1-3)Gal(b1-4)GlcNAc(b1-3)Gal(b1-4)GlcNAc(b1-2)Man(a1-3)[Gal(b1-4)GlcNAc(b1-3)Gal(b1-4)GlcNAc(b1-3)Gal(b1-4)GlcNAc(b1-3)Gal(b1-4)GlcNAc(b1-3)Gal(b1-4)GlcNAc(b1-2)Man(a1-6)]Man(b1-4)GlcNAc(b1-4)GlcNAc
# Summary of the method: as §1
# [3] = target: Gal(b1-4)GlcNAc(b1-3)Gal(b1-4)GlcNAc(b1-6)[Gal(b1-3)]GalNAc
# Summary of the method: as §1
# [4] = target: Gal(b1-4)GlcNAc(b1-6)[Gal(b1-3)]GalNAc
# Summary of the method: as §1
# Gal3S4S(b1-4)GlcNAc = target: Gal3S4S(b1-4)GlcNAc
# Summary of the method: as §1
# Gal6P(b1-4)GlcNAc = target: Gal6P(b1-4)GlcNAc
# Summary of the method: as §1
# GalNAc4S6S(b1-4)GlcNAc = target: GalNAc4S6S(b1-4)GlcNAc
# Summary of the method: as §1
# [5] = target: GlcNAc(b1-2)[GlcNAc(b1-4)]Man(a1-3)[GlcNAc(b1-4)][GlcNAc(b1-2)[GlcNAc(b1-6)]Man(a1-6)]Man(b1-4)GlcNAc(b1-4)[Fuc(a1-6)]GlcNAc
# Summary of the method: as §1
# [6] = target: GlcNAc(b1-3)Gal(b1-4)GlcNAc(b1-3)Gal(b1-4)GlcNAc(b1-3)Gal(b1-4)GlcNAc(b1-3)Gal(b1-4)GlcNAc(b1-2)[GlcNAc(b1-3)Gal(b1-4)GlcNAc(b1-3)Gal(b1-4)GlcNAc(b1-3)Gal(b1-4)GlcNAc(b1-3)Gal(b1-4)GlcNAc(b1-6)]Man(a1-6)[GlcNAc(b1-3)Gal(b1-4)GlcNAc(b1-3)Gal(b1-4)GlcNAc(b1-3)Gal(b1-4)GlcNAc(b1-3)Gal(b1-4)GlcNAc(b1-2)Man(a1-3)]Man(b1-4)GlcNAc(b1-4)[Fuc(a1-6)]GlcNAc
# Summary of the method: as §1
# [7] = target: GlcNAc(b1-3)Gal(b1-4)GlcNAc(b1-6)[GlcNAc(b1-3)]Gal(b1-4)GlcNAc
# Summary of the method: as §1
# [8] = target: GlcNAc(b1-4)Gal(b1-4)GlcNAc
# Summary of the method: as §1
# [9] = target: GlcNAc(b1-4)GlcNAc(b1-4)GlcNAc(b1-4)GlcNAc(b1-4)GlcNAc
# Summary of the method: as §1
# [10] = target: GlcNAc(b1-4)GlcNAc(b1-4)GlcNAc(b1-4)GlcNAc(b1-4)GlcNAc(b1-4)GlcNAc
# Summary of the method: as §1
# GlcNAc(b1-6)GalNAc = target: GlcNAc(b1-6)GalNAc
# Summary of the method: as §1
# [11] = target: Man(a1-2)Man(a1-2)Man(a1-3)Man
# Summary of the method: as §1
# Man(a1-3)[Man(a1-6)]Man = target: Man(a1-3)[Man(a1-6)]Man
# Summary of the method: as §1
# [12] = target: Neu5Ac(a2-3)Gal(b1-3)GalNAc(b1-3)Gal(a1-4)Gal(b1-4)Glc
# Summary of the method: as §1
# [13] = target: Neu5Ac(a2-3)Gal(b1-3)[Fuc(a1-4)]GlcNAc(b1-3)Gal(b1-3)[Fuc(a1-4)]GlcNAc
# Summary of the method: as §1
# Neu5Ac(a2-6)Gal(b1-4)Glc = target: Neu5Ac(a2-6)Gal(b1-4)Glc
# Summary of the method: as §1
# [14] = target: Neu5Ac(a2-6)Gal(b1-4)GlcNAc
# Summary of the method: as §1
# [15] = target: Neu5Ac(a2-6)Gal(b1-4)GlcNAc(b1-2)Man(a1-3)Man(b1-4)GlcNAc(b1-4)GlcNAc
# Summary of the method: as §1
# [16] = target: Neu5Ac(a2-6)Gal(b1-4)GlcNAc(b1-2)Man(a1-3)[GlcNAc(b1-2)Man(a1-6)]Man(b1-4)GlcNAc(b1-4)GlcNAc
# Summary of the method: as §1
# [17] = target: Neu5Ac(a2-6)Gal(b1-4)GlcNAc(b1-3)Gal(b1-4)GlcNAc(b1-3)[Neu5Ac(a2-6)Gal(b1-4)GlcNAc(b1-3)Gal(b1-4)GlcNAc(b1-6)]GalNAc
# Summary of the method: as §1
# Neu5Ac(b2-6)GalNAc = target: Neu5Ac(b2-6)GalNAc
# Summary of the method: as §1
# [18] = target: Neu5Gc(a2-6)Gal(b1-4)GlcNAc
# Summary of the method: as §1
binder,measurement,setting,value
B1,glycan array binding signal (z-score),[1],1.43
same,glycan array binding signal (z-score),[2],1.74
same,glycan array binding signal (z-score),[3],3.46
same,glycan array binding signal (z-score),[4],-0.735
same,glycan array binding signal (z-score),Gal3S4S(b1-4)GlcNAc,0.428
same,glycan array binding signal (z-score),Gal6P(b1-4)GlcNAc,-0.37
same,glycan array binding signal (z-score),GalNAc4S6S(b1-4)GlcNAc,-0.708
same,glycan array binding signal (z-score),[5],-0.615
same,glycan array binding signal (z-score),[6],0.041
same,glycan array binding signal (z-score),[7],-0.068
same,glycan array binding signal (z-score),[8],1.65
same,glycan array binding signal (z-score),[9],1.25
same,glycan array binding signal (z-score),[10],-0.198
same,glycan array binding signal (z-score),GlcNAc(b1-6)GalNAc,0.252
same,glycan array binding signal (z-score),[11],0.241
same,glycan array binding signal (z-score),Man(a1-3)[Man(a1-6)]Man,0.95
same,glycan array binding signal (z-score),[12],-1
same,glycan array binding signal (z-score),[13],-1.26
same,glycan array binding signal (z-score),Neu5Ac(a2-6)Gal(b1-4)Glc,-0.274
same,glycan array binding signal (z-score),[14],-0.419
same,glycan array binding signal (z-score),[15],3.63
same,glycan array binding signal (z-score),[16],-0.591
same,glycan array binding signal (z-score),[17],-0.643
same,glycan array binding signal (z-score),Neu5Ac(b2-6)GalNAc,-0.386
same,glycan array binding signal (z-score),[18],-0.339
